In all, about 21,000 compounds went through this assay and about 110 (0.52%) were called active. Shown is part of a subset that was picked to be rich in actives. Unmarked numbers belong to inactive results.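 How the source made its calls: active means most replicate scores above 10, or exactly half above 10 with mean activity above 10; inconclusive means mean activity below 10 while half the replicates exceed 10; inactive means most replicate scores below 10.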
Experiment: inducers of caspase activity in MEF A1-2A-BIM cells, primary screen, A1 inhibitor project, cell-based, CaspaseGlo luminescence (AID 2241);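 further: effector caspase 3 and 7 activity cleaving a DEVD luciferin substrate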
Conditions: caspase-Glo luminescence, 3 h, stronger effect = higher value, percent of clofoctol signal, DMSO as zero, concentration not given here

Structure (SMILES)	caspase activation
COc1ccc(S(=O)(=O)N(C)C[C@H]2Oc3ccc(NC(=O)Nc4c(C)noc4C)cc3C(=O)N([C@H](C)CO)C[C@H]2C)cc1	-0.141%
COc1cc(C2OC(c3ccc(O)c(OC)c3)C(C)(O)C2C)ccc1O (stereo not given)	0.0643%
C=CCn1c(SCc2nnc(SCC(=O)c3ccc(Cl)cc3)o2)nnc1-c1ccccc1	0.865%
CC1(C)Cc2c(sc3ncn4nc(COc5ccc(Cl)cc5)nc4c23)C(C)(C)N1	0.338%
C[C@H]1CN([C@@H](C)CO)C(=O)c2cc(NC(=O)CCC(F)(F)F)ccc2O[C@H]1CN(C)Cc1ccc(C(=O)O)cc1	0.236%
CCN(CCCn1c(=S)[nH]c2cc3c(cc2c1=O)OCO3)c1cccc(C)c1	0.124%
COC(=O)c1c(C)c(=O)[nH]c2ccccc12	0.776%
NC(=O)N1CCc2ccccc21	0.412%
COc1cc2c(cc1OC)C1CN3CCc4cc(OC)c(OC)cc4C3CN1CC2 (stereo not given)	-0.199%
CCc1ccccc1NC(=O)c1ccc2snnc2c1	0.441%
C[C@@H]1CN([C@H](C)CO)C(=O)c2cc(NC(=O)Cc3cn(C)c4ccccc34)ccc2O[C@@H]1CN(C)S(=O)(=O)c1cccs1	-0.00537%
Cc1ccc(S(=O)(=O)c2no[n+]([O-])c2S(=O)(=O)c2ccc(C)cc2)cc1	-3.56%
C[C@H](CO)N1C[C@H](C)[C@H](CN(C)S(=O)(=O)c2cn(C)cn2)Oc2ccc(NS(=O)(=O)c3ccccc3)cc2C1=O	0.0901%
C[C@@H]1CN([C@H](C)CO)C(=O)c2cc(NC(=O)Nc3ccccc3)ccc2O[C@H]1CN(C)S(=O)(=O)c1ccc(F)cc1	-0.342%
Cc1cc(C)n(CCc2nc3c4ccccc4n(Cc4ccc(Cl)cc4)c(=O)n3n2)n1	-0.449%
Cc1nn(C(C)C(=O)NC2CCCCCC2)c(=O)c2cc3occc3n12 (stereo not given)	0.379%
Cc1noc(C)c1S(=O)(=O)Nc1ccc2c(c1)C(=O)N([C@@H](C)CO)C[C@H](C)[C@H](CN(C)C(=O)Nc1ccc(C(F)(F)F)cc1)O2	-0.257%
CC1(C)CC(=O)C(C=NCc2cccnc2)=C(O)C1	1.24%
COc1ccc(S(=O)(=O)Nc2ccc3c(c2)C(=O)N([C@H](C)CO)C[C@@H](C)[C@H](CN(C)C(=O)Nc2ccc4c(c2)OCO4)O3)cc1	0.103%
O=C(NCSc1nc2ccccc2s1)c1ccco1	0.614%
Cc1cc(C)c(N=c2scc(C)n2Cc2ccccc2)c(C)c1	0.564%
CCCCn1c2nc3ccccc3nc2c2c(N)ncnc21	-0.174%
O=C(CC1SC(=NC2CC3C=CC2C3)NC1=O)Nc1ccccc1Cl (stereo not given)	0.103%
CC1CCN(S(=O)(=O)c2ccc3nc(-c4ccccn4)cc(C(=O)NC4CCCC4)c3c2)CC1	-1.16%
CN(CCOC(=O)C1c2ccccc2Oc2ccccc21)Cc1ccccc1	1.21%
COc1ccccc1C(=O)N/C(=C\c1ccccc1)C(=O)N1CCOCC1	-0.546%
Cc1nn(C)cc1C(=O)c1ccccc1	0.635%

Structure (SMILES)	caspase activation
Cc1ccc(S(=O)(=O)Nc2ccc3c(c2)C(=O)N([C@@H](C)CO)C[C@@H](C)[C@@H](CN(C)Cc2ccncc2)O3)cc1	0.309%
O=C(CC1N=C2c3ccccc3N=C(SCc3ccccc3F)N2C1=O)NC1CCCCC1 (stereo not given)	-0.498%
COc1ccc(OC)c2c(C)cc(=O)[nH]c12	0.675%
Cc1ccc(SCC(=O)Nc2nncs2)cc1	-1.27%
CN(C)c1ccc(/C=C(\C#N)S(=O)(=O)c2ccccc2)cc1C#N	0.997%
C[C@@H]1CN([C@H](C)CO)C(=O)c2cc(NC(=O)C3CCCCC3)ccc2O[C@@H]1CN(C)CC1CCCCC1	0.287%
CC(=O)Nc1ccc(N=Cc2ccc(N3CCOCC3)cc2)cc1	-0.682%
Cn1c(C(=O)NC2CCCC2)cc2oc3ccccc3c21	-1.2%
CCC(=O)Nc1ccccc1C(=O)Nc1ccccc1	0.303%
CC(=O)Oc1ccc(C2OCC3C(C)C=C(C)C2C3C)cc1 (stereo not given)	0.946%
CCSC1=C(C#N)C(=O)NCS1	0.116%
O=C(NCN1CCCCC1)C12CC3CC(CC(C3)C1)C2	0.282%
Cc1cc(-c2cccs2)c2c(N)c(C(=O)c3ccccc3)sc2n1	1.1%
c1ccc(-c2nc3ccccc3o2)cc1	-5.88%
CC1=CCC(C(=O)O)(C(=O)NCc2ccccc2)C(c2ccc(Br)cc2)C1 (stereo not given)	0.252%
COc1cc(C=Nc2ccc(Cl)cc2)ccc1OC(=O)/C=C/c1cccs1	-0.187%
COc1cc(OC)cc(C(=O)N2CCN=C2c2ccccc2)c1	0.196%
Cc1ccc(C(=O)NC(NCc2ccco2)(C(F)(F)F)C(F)(F)F)cc1	-0.256%
C/C=C(/C)C(=O)O[C@H]1CC(C)(C)C[C@H]2C3=CCC4[C@@]5(C)CC[C@H](O[C@@H]6O[C@H](C(=O)O)[C@@H](O[C@@H]7O[C@H](CO)[C@H](O)[C@H](O)[C@H]7O[C@@H]7O[C@H](CO)[C@@H](O)[C@H](O)[C@H]7O)[C@H](O)[C@H]6O[C@@H]6O[C@@H](C)[C@H](O)[C@@H](O)[C@H]6O)C(C)(C)C5CC[C@@]4(C)[C@]3(C)[C@@H](O)[C@@H](O)[C@@]12CO (stereo not given in full)	-2.44%
O=C(/C=C/c1ccccc1)c1ccc(O[C@@H]2O[C@H](CO)[C@@H](O)[C@H](O)[C@H]2O)cc1O	-0.127%
C[C@H]1CN([C@@H](C)CO)C(=O)c2cc(NS(C)(=O)=O)ccc2O[C@@H]1CN(C)S(=O)(=O)c1ccc(Cl)cc1	-0.347%
C[C@H](CO)N1C[C@H](C)[C@H](CN(C)S(C)(=O)=O)Oc2ccc(NC(=O)CCCN(C)C)cc2C1=O	0.894%
C[C@@H]1CN([C@@H](C)CO)C(=O)c2cc(NS(=O)(=O)c3ccccc3)ccc2O[C@H]1CN(C)CC1CC1	-0.166%
O=S(=O)(NCc1ccc(-c2cccs2)cc1)c1cccs1	0.285%
CC(C(=O)NC1CCCC1)n1c2ccccc2c2cnn(C)c(=O)c21 (stereo not given)	-0.382%
C[C@@H]1CN([C@H](C)CO)C(=O)c2cc(NC(=O)NC3CCCCC3)ccc2O[C@H]1CN(C)S(C)(=O)=O	0.129%
O=C(c1nc2ncccn2n1)N(Cc1ccccc1)Cc1ccccc1	-0.322%

Structure (SMILES)	caspase activation
O=C(Nc1ccccc1)Nc1ccc(C2SCCS2)cc1	-6.29%
CN1C(=O)C(Cc2ccccc2)(Cc2ccccc2)c2ccccc21	-0.527%
CCOC(=O)c1cc(-c2ccccc2)n(-c2ccccc2C)n1	-0.391%
COc1ccc(NC(=O)Nc2ccc3c(c2)C(=O)N([C@@H](C)CO)C[C@H](C)[C@@H](CN(C)Cc2ccc4c(c2)OCO4)O3)cc1	0.747%
C[C@@H]1CN([C@@H](C)CO)C(=O)c2cc(NC(=O)c3ccncc3)ccc2O[C@H]1CN(C)S(=O)(=O)c1ccc(Cl)cc1	-0.107%
CCCOC(=O)c1cc2ccccc2oc1=O	-1.82%
Cc1cccc(N2CCN(C(=O)CCn3c(=S)[nH]c4cc5c(cc4c3=O)OCO5)CC2)c1C	-1.1%
CCCNC(=O)c1ccc2c(c1)N(Cc1ccc(F)cc1)CCS2	-0.988%
Cc1ccc(S(=O)(=O)Nc2ccc3oc(C)c(C(=O)NN)c3c2)cc1	0.426%
O=C1c2ccccc2C(=O)C1c1cc(=O)[nH]c2c1ccc1ccccc12	-0.299%
CCN1C(=O)c2cccc3c(NC(=S)NC(=O)c4ccccc4)ccc1c23	11.5% (active)
CC(C)(C)c1ccc(Cn2c(=N)n(CC(=O)O)c3ccccc32)cc1	-0.508%
COc1ccc(CN(C)C[C@@H]2Oc3ccc(NC(=O)Nc4cccc5ccccc45)cc3C(=O)N([C@H](C)CO)C[C@H]2C)cc1	-0.083%
C[C@@H]1CN([C@@H](C)CO)C(=O)c2cc(NS(=O)(=O)c3ccccc3)ccc2O[C@H]1CN(C)CC1CCCCC1	-0.065%
C[C@H](CO)N1C[C@H](C)[C@H](CN(C)Cc2ccc(-c3ccccc3)cc2)Oc2ccc(NS(=O)(=O)c3ccccc3)cc2C1=O	0.241%
CCOC(=O)c1cnc2cc(C(F)(F)F)ccc2c1N1CCCCCC1	0.00836%
O=C(CSc1nc2ccccc2o1)Nc1ccccn1	-3.01%
CC(C)OC(=O)C1=c2s/c(=C\c3cccnc3)c(=O)n2C(N)=C(C#N)C1c1cccnc1 (stereo not given)	-0.566%
Cc1ccc(-n2c(C)nc3sc4c(c3c2=O)CCC4)cc1	0.54%
CCOC(=O)N1CCC(NC(=O)NCc2noc3ccccc23)CC1	0.501%
CC(C)[C@H](CO)Nc1nc(Nc2cc(N)cc(Cl)c2)c2ncn(C(C)C)c2n1	13.9% (active)
C[C@@H]1CN([C@H](C)CO)C(=O)c2cc(NC(=O)c3ccncc3)ccc2O[C@H]1CN(C)Cc1ccc(Oc2ccccc2)cc1	-0.569%
Cc1cccc(NC(=O)C2C3CC/C=C\CCC32)c1 (stereo not given)	1.35%
Cc1ccc(S(=O)(=O)Nc2ccc3c(c2)C(=O)N([C@@H](C)CO)C[C@H](C)[C@@H](CN(C)Cc2ccc4c(c2)OCO4)O3)cc1	-0.498%
C[C@@H]1CN([C@@H](C)CO)C(=O)c2cc(NS(=O)(=O)c3ccccc3)ccc2O[C@H]1CN(C)S(=O)(=O)c1ccc(Cl)cc1	0.207%
CCOC(=O)c1cc(CC)sc1/N=C/C1C(=O)c2ccccc2C1=O	0.959%
